Records with an inconclusive call do not appear. Where a structure was tested more than once in an assay, its records may differ in their call. Calls of active or inactive are those of the source. Rule for the calls, unless noted: active = hit-call score of the fitted dose curve at least 0.9, where 1 is the maximum; inconclusive = response in the unintended direction; inactive = score below 0.9.
What was measured:
[1] = system: turtle Thyroid Hormone Receptor, alpha (TRa), gene 101949057; assay: ATG_trTRa_XSP2: Attagene TRANS-FACTORIAL Multi-Species (XSP1) HepG2 Assay for turtle Thyroid Hormone Receptor, alpha (TRa) (AID 2283834);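 note: hits raise reporter mRNA over the DMSO baseline so AC50 marks activators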
How it was run: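 Readout: reporter mRNA induction, fluorescence after RT-PCR, HpaI digestion and capillary electrophoresis. Transiently transfected HepG2, exogenous NR-Gal4 chimera driving GAL4-UAS reporter, 24 h compound exposure. Activity fitted upward relative to DMSO baseline.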

[2] = ATG_M_61_XSP2: Attagene TRANS-FACTORIAL Multi-Species (XSP2) HepG2 Assay for M61 Transcription Factor (Internal Marker) (AID 2283835; active = hit-call score of the fitted dose curve at least 0.9, where 1 is the maximum; inactive = score below 0.9;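 note: reporter mRNA of an internal background marker read by RT-PCR and capillary electrophoresis; active means a rise in signal above the DMSO baseline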)
How it was run: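 Transient MRTU transfection of human HepG2; 24 h chemical dosing with 3 nM 6-alpha-fluorotestosterone + 1.5 nM norgestrel added for AR stimulation. RNA isolated, RT, PCR, FAM-labelled, HpaI cut, CE read. Positive direction vs DMSO.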

[3] = biological target: zebrafish Thyroid Hormone Receptor beta (TRb), thrb (gene 30607) (UniProt Q9PVE4); assay: ATG_zfTRb_XSP2: Attagene TRANS-FACTORIAL Multi-Species (XSP1) HepG2 Assay for zebrafish Thyroid Hormone Receptor beta (TRb) (AID 2283836)
How it was run: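 Multiplexed trans-activation in HepG2 cells, 24 h treatment, with reporter mRNA read by RT-PCR and capillary electrophoresis. Gain-of-signal against DMSO.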

[4] = biological target: human Thyroid hormone Receptor alpha (TRa), THRA (gene 7067) (UniProt P10827); assay: ATG_hTRa_XSP2: Attagene TRANS-FACTORIAL Multi-Species (XSP2) HepG2 Assay for human Thyroid hormone Receptor alpha (TRa) (AID 2283838)
How it was run: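 Gain-of-signal in reporter mRNA, relative to DMSO, after 24 h dosing of transfected HepG2; quantitation by RT-PCR fragment analysis on capillary electrophoresis.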

[5] = biological target: frog Thyroid hormone Receptor alpha (TRa), thra-a (gene 397942) (UniProt P15204); assay: ATG_frTRa_XSP2: Attagene TRANS-FACTORIAL Multi-Species (XSP2) HepG2 Assay for frog Thyroid hormone Receptor alpha (TRa) (AID 2283839)
How it was run: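 Read-out: fluorescent reporter-transcript fragments resolved by capillary electrophoresis after RT-PCR and HpaI cut. Human HepG2 liver cells carry a transfected frog TRα-Gal4 chimera driving a UAS reporter; 24 h exposure, DMSO baseline, positive-direction fit.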

[6] = system: Sodium/Iodide Symporter (NIS), SLC5A5 (gene 6528); assay: CPHEA_Stoker_NIS_Inhibition_RAIU: CPHEA's Radioactive Iodide Uptake (RAIU) Assay for Sodium/Iodide Symporter (NIS) Inhibition, Stoker and Laws Labs (AID 2283841)
How it was run: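 Test chemicals, six concentrations from 0.001 to 100uM in 0.5% DMSO, were co-incubated with carrier-free 125I (final 329pM) on hNIS-HEK293T-EPA monolayers in pH 7.4 HEPES-buffered HBSS. Plates stood 2 hours at room temperature, then were washed cold and counted.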

[7] = CPHEA_Stoker_NIS_Cytotoxicity: Cytotoxicity Assessment for CPHEA's Radioactive Iodide Uptake (RAIU) Assay for Sodium/Iodide Symporter (NIS) Inhibition, Stoker and Laws Labs (AID 2283897);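 for AC50: active means loss of ATP signal versus DMSO meaning cytotoxicity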
How it was run: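 Viability in hNIS-HEK293T-EPA cells is scored as a drop in luciferase-detected ATP following 2-hour room-temperature exposure (0.001–100uM; triplicate wells, three cell passages), with DMSO as negative control.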

[8] = biological target: zebrafish Thyroid Hormone Receptor alpha (TRa), thraa (gene 30670) (UniProt Q98867); assay: ATG_zfTRa_XSP2: Attagene TRANS-FACTORIAL Multi-Species (XSP1) HepG2 Assay for zebrafish Thyroid Hormone Receptor alpha (TRa) (AID 2283832);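 note: actives raise zebrafish TRa-Gal4 reporter transcript above DMSO baseline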
How it was run: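 Multiplexed TRANS reporter format in HepG2; the medium also contained 3 nM 6-alpha-fluorotestosterone and 1.5 nM norgestrel. Reporter mRNA after 24 h read by RT-PCR and capillary electrophoresis, scored as induction over DMSO.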

[9] = system: zebrafish Peroxisome Proliferator-activated Receptor gamma (PPARg), gene 557037; assay: ATG_zfPPARg_XSP2: Attagene TRANS-FACTORIAL Multi-Species (XSP2) HepG2 Assay for zebrafish Peroxisome Proliferator-activated Receptor gamma (PPARg) (AID 2283833);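 note: reporter mRNA from a zebrafish PPARg GAL4 chimera measured by RT-PCR and capillary electrophoresis; actives increase reporter signal over DMSO so AC50 reflects activation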
Protocol: ATG_XSP2_multi-species_TRANS is a cell-based, multiplexed assay created by modifying the existing Attagene TRANS-FACTORIAL system to include a panel of nuclear receptors from some or all the following species: human (Homo sapiens), mouse (Mus musculus), frog (Xenopus laevis), zebrafish (Danio rerio), chicken (Gallus gallus), and turtle (Chrysemys picta). The ECOTOX-FACTORIAL format uses HepG2, a human liver cell line, with measurements taken at 24 hours after chemical dosing in a 24-well plate. Xsp2 included 3 nM 6-alpha-fluorotestosterone and 1.5 nM norgestrel to stimulate the androgen receptor.ATG_zfPPARg_XSP2 is one of 29 assay components measured or calculated from the ATG_XSP2_multi-species_TRANS assay. It is designed to make measurements of mRNA induction, a form of inducible reporter, as detected with fluorescence intensity signals by Reverse transcription polymerase chain reaction (RT-PCR) and Capillary electrophoresis technology.The assay endpoint ATG_zfPPARg_XSP2 was analyzed in the positive analysis fitting direction relative to DMSO as the negative control and baseline of activity. Using a type of inducible reporter, measures of mRNA for gain-of-signal activity can be used to understand the reporter gene at the transcription factor-level as they relate to the gene PPARg. Furthermore, this assay endpoint can be referred to as a primary readout, because this assay has produced multiple assay endpoints where this one serves a reporter gene function. To generalize the intended target to other relatable targets, this assay endpoint is annotated to the nuclear receptor intended target family, where the subfamily is non-steroidal.
Human liver HepG2 cells are transiently transfected with multiple reporter transcription units (MRTUs) in 6-well plates using FuGene 6 reagent (Roche; 3 ml FuGene/1 mg DNA). The MRTU constructs are regulated by a cis-regulating element (promoter). […] A major difference between the CIS and TRANS system is that in CIS activities of endogenous TFs are measured, whereas the TRANS assay evaluates changes in activities of exogenous, chimeric NR-Gal4 proteins. […] At the end of 24 hour incubation, total RNA was isolated using TriZol reagent (Invitrogen). The isolated RNA is then reverse-transcribed using oligo(dT) primer and Mo-MLV reverse transcriptase (Invitrogen) with DNAse I (Ambion) treatment for 30 min. The one-tenth of the produced cDNA was amplified by PCR using Taq DNA polymerase (Invitrogen) and two reporter sequence-specific primers. The PCR products were fluorescently labeled by primer extension with 6-arboxyfluorescein (6-FAM) 5'-labeled reporter sequence-specific primer (2 min at 95 C, 20 s at 68 C and 10 min at 72 C) and these products were digested with 5U of HpaI (New England Biolabs) for 2h at 37 C. The fragments were purified using Qiaquick PCR columns (Qiagen), analyzed on an ABI 3130xL genetic analyzer (Applied Biosystems) with peak positions identified by using a set of X-rhodamine (ROX)-labeled MapMarker1000 molecular weight standards (BioVentures). The raw capillary electrophoresis data was processed using Attagraph software (Attagene).

[10] = ATG_XTT_Cytotoxicity_XSP2: Cytotoxicity Assessment in the Attagene TRANS-FACTORIAL Multi-Species (XSP2) HepG2 Assay (AID 2283837)
How it was run: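 XTT-based cell number read-out in human HepG2 liver cells carrying transfected reporter units, measured 24 h after chemical dosing. Activity is signal loss versus DMSO baseline.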

Measured: AC50

Sequence of zebrafish Thyroid Hormone Receptor alpha (TRa), thraa (gene 30670) (Q98867 whole entry, looked up, the tested form may be a part): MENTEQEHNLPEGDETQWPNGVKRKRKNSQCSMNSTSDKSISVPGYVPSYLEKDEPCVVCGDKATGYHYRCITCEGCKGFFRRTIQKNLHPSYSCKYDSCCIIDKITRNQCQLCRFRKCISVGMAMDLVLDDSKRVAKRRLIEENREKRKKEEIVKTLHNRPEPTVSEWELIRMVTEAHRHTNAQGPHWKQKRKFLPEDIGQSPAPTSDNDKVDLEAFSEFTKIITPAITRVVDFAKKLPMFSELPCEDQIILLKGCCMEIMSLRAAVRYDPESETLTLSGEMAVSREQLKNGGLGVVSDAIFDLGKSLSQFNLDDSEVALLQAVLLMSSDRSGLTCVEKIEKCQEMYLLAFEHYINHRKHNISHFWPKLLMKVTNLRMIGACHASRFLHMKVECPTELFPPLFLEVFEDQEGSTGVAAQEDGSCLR
Sequence of human Thyroid hormone Receptor alpha (TRa), THRA (gene 7067) (P10827 whole entry, looked up, the tested form may be a part): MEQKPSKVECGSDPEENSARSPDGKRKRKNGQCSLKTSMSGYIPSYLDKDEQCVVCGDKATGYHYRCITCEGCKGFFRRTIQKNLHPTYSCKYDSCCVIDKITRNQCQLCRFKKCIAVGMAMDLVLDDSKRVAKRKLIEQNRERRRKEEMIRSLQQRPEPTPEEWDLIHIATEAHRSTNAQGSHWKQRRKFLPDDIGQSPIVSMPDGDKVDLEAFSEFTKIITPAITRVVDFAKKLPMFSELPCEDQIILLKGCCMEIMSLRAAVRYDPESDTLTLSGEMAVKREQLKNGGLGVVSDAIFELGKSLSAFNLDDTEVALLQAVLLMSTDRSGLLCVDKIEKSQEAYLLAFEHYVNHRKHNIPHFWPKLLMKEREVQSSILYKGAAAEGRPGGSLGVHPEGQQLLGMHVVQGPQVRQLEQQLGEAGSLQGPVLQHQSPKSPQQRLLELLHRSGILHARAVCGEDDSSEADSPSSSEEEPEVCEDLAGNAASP
Sequence of frog Thyroid hormone Receptor alpha (TRa), thra-a (gene 397942) (P15204 whole entry, looked up, the tested form may be a part): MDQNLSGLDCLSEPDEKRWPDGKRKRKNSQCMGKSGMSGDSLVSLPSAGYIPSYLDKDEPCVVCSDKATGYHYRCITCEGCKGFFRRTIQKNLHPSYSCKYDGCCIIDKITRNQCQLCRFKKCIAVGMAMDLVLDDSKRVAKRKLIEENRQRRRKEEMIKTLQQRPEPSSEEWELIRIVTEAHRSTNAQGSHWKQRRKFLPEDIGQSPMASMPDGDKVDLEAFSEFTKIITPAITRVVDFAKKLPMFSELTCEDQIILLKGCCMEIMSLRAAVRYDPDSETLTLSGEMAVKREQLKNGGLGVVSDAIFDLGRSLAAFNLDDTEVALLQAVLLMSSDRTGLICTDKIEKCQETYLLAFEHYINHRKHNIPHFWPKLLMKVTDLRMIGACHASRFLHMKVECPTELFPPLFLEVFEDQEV
Sequence of zebrafish Thyroid Hormone Receptor beta (TRb), thrb (gene 30607) (Q9PVE4 whole entry, looked up): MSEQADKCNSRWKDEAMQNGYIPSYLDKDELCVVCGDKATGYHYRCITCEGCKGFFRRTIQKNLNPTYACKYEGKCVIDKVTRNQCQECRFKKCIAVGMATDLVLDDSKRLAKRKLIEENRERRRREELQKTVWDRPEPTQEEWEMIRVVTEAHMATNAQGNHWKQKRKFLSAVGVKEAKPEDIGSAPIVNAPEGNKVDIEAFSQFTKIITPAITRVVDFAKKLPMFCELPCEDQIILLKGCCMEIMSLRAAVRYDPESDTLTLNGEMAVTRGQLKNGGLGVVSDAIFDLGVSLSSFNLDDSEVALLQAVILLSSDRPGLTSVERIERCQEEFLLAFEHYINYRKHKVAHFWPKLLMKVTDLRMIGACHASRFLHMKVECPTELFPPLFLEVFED

CCC(=O)O[C@H]1CC[C@H]2[C@@H]3CCC4=CC(=O)CC[C@]4(C)[C@H]3CC[C@]12C
active: [7] 646 nM
inactive: [1] | [2] | [3] | [4] | [5] | [6]

Cc1ccccc1CO[C@@H]1C[C@@]2(C(C)C)CC[C@]1(C)O2
inactive: [6] | [7]

ClC1=C(Cl)[C@]2(Cl)[C@@H]3[C@@H]4C[C@@H]([C@H]5O[C@@H]45)[C@@H]3[C@@]1(Cl)C2(Cl)Cl
inactive: [6] | [7]

COc1ccc(O)c(C(C)(C)C)c1
inactive: [7]

CC#Cc1cc(C)nc(Nc2ccccc2)n1
inactive: [6] | [7]

CCOC(=O)C(O)(c1ccc(Cl)cc1)c1ccc(Cl)cc1
inactive: [8] | [9] | [1] | [2] | [3] | [4] | [5] | [6] | [7]
active: [10] 100 µM | [4] 55.6 µM

O=NN(c1ccccc1)c1ccccc1
inactive: [6] | [7]

CO/C=C(/C(=O)OC)c1ccccc1COc1cccc(C(F)(F)F)n1
inactive: [6] | [7]

Cc1cc2c3c(c1)C(c1ccccc1)=N[C@@H](NC(=O)c1ccncc1)C(=O)N3CC2
inactive: [7]

c1cc2ccc3cccc4ccc(c1)c2c34
inactive: [8] | [9] | [1] | [3] | [10] | [4] | [5]

CCSC(=O)N(CC)C1CCCCC1
inactive: [6] | [7]

CC(c1ccc(O)cc1)(c1ccc(O)cc1)c1ccc(O)cc1
inactive: [8] | [9] | [1] | [2] | [3] | [5]

CCC(C)(c1ccc(O)cc1)c1ccc(O)cc1
inactive: [6] | [7]
